Assay [1] in a line: ATG_NFI_CIS: Attagene CIS-FACTORIAL HepG2 Assay for human Nuclear Factor I (NFI) (AID 2282989). Conditions: HepG2 cis-regulatory reporter, NFI response element transcription; actives raise or lower the signal. In outline: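 Transfected HepG2 liver cells, exposed 24 h, supplied total RNA for oligo(dT) reverse transcription and reporter-specific PCR. Labelled, HpaI-cut fragments were sized by capillary electrophoresis; DMSO set the baseline for bidirectional fitting.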

Assay [2] is described as follows: ATG_NF_kB_CIS: Attagene CIS-FACTORIAL HepG2 Assay for human Nuclear Factor Kappa B (NF-kB) (AID 2282991). Conditions: HepG2 Attagene cis-factorial NF-kB reporter mRNA; actives raise or lower the signal. In outline:
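Transient MRTU transfection of human HepG2 liver cells → 24 h chemical exposure → total RNA, oligo(dT) RT → PCR, 6-FAM primer extension, HpaI digest 2 h 37 C → CE fragment analysis. Bidirectional fitting, DMSO negative control.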

Assay [3] in a line: ATG_Oct_MLP_CIS: Attagene CIS-FACTORIAL HepG2 Assay for human Octamer-Binding Transcription Factor (Oct) (AID 2282993). Conditions: HepG2 Attagene cis-factorial Oct reporter, mRNA; actives raise or lower the signal. In outline:
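Using HepG2 cells bearing transfected cis-reporter constructs, mRNA induction was read after 24 h by fluorescent RT-PCR and capillary electrophoresis, with DMSO defining baseline for gain- or loss-of-signal fits.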

Assay [4] addresses Cellular tumor antigen p53 (Homo sapiens) (UniProt P04637). As to the kind of experiment: ATG_p53_CIS: Attagene CIS-FACTORIAL HepG2 Assay for human p53 Transcription Factor (AID 2282994). Particulars: HepG2 p53 cis-element reporter, Attagene mRNA; actives raise or lower the signal. The method, boiled down: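 Using HepG2 hepatoma cells carrying cis-acting multiplexed reporters, mRNA induction is detected after a 24 h exposure. Gain- and loss-of-signal responses are fitted relative to DMSO-treated cells.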

The nature of assay [5]: BSK_3C_uPAR: BioMAP Diversity Plus: 3C Assay for Urokinase-type plasminogen activator receptor (uPAR) Biomarker Activity (AID 2282998). Conditions: BioMAP 3C HUVEC, uPAR biomarker ELISA; actives raise or lower the signal. The method, boiled down: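 In this endothelial cell-based assay, human umbilical vein primary cells were treated with chemicals and harvested at 24 h. uPAR was quantified using ELISA, with gains or losses fitted relative to DMSO controls.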
For orientation: An ELISA detects its analyte on a solid surface through an enzyme-linked reagent.

Assay [6] in a line: BSK_3C_VCAM1: BioMAP Diversity Plus: 3C Assay for Vascular cell adhesion molecule 1 (VCAM1) Biomarker Activity (AID 2282999). Particulars: BioMAP 3C HUVEC, VCAM1 ELISA, cytokine-stimulated; actives raise or lower the signal. The method, boiled down: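 Human umbilical vein endothelial cells were dosed with compound for 24 h, after which cell-surface VCAM-1 was quantified by ELISA. Bidirectional curve fitting used DMSO as negative control and activity baseline.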

Assay [7] in a line: BSK_4H_Eotaxin3: BioMAP Diversity Plus: 4H Assay for Eotaxin 3 Biomarker Activity (AID 2283000).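 On outcome: CCL26 protein level quantified by ELISA in parallel with SRB cytotoxicity check.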 Particulars: primary human endothelial cells (HUVEC); actives raise or lower the signal. The method, boiled down:
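Eotaxin-3 (CCL26) levels were measured by ELISA in HUVEC primary cultures 24 h post-dosing. Gain or loss of signal was fitted in both directions, with DMSO serving as baseline and negative control.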

Assay [8] deals with human Peroxisome Proliferator-activated Receptor alpha (PPARa), PPARA (gene 5465) (UniProt Q07869). As to the kind of experiment: ATG_PPARa_TRANS: Attagene TRANS-FACTORIAL HepG2 Assay for human Peroxisome Proliferator-activated Receptor alpha (PPARa) (AID 2283001; active means hit-call score of the fitted dose curve at least 0.9, where 1 is the maximum). The method, boiled down:
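Gain-of-signal endpoint: reporter mRNA induction relative to DMSO, detected by fluorescent RT-PCR and capillary electrophoresis. HepG2 cells transiently carried GAL4-UAS-driven reporter units plus NR-Gal4 fusion; exposure lasted 24 h.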

The target in assay [9] is human Peroxisome Proliferator-activated Receptor delta (PPARd), PPARD (gene 5467) (UniProt Q03181). As to the kind of experiment: ATG_PPARd_TRANS: Attagene TRANS-FACTORIAL HepG2 Assay for human Peroxisome Proliferator-activated Receptor delta (PPARd) (AID 2283002; active means hit-call score of the fitted dose curve at least 0.9, where 1 is the maximum). The method, boiled down: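 Measured quantity: GAL4-UAS reporter transcript induction in HepG2 after 24 h chemical dosing, with NR-Gal4 chimeras supplied by transient transfection. Detection by RT-PCR and capillary electrophoresis; upward fit against DMSO.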

Read-out in assay [10]: Intercellular Adhesion Molecule 1 (ICAM1), ICAM1 (gene 3383)
As to the kind of experiment: BSK_3C_ICAM1: BioMAP Diversity Plus: 3C Assay for Intercellular Adhesion Molecule 1 (ICAM1) Biomarker Activity (AID 2283003). Conditions: primary human endothelial cells (HUVEC); actives raise or lower the signal. The method, boiled down:
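HUVEC primary cells stimulated under 3C conditions; ICAM1 measured by ELISA 24 h after compound dosing. Curves fitted bidirectionally against the DMSO baseline. Overt cytotoxicity checked by SRB staining of parallel cultures.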

The nature of assay [11]: BSK_3C_Proliferation: Cell Proliferation Assessment in the BioMAP Diversity Plus: 3C Assay (AID 2283006).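 On AC50: potency may reflect either rise or fall in cell number versus DMSO.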 Conditions: primary human endothelial cells (HUVEC). In outline: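 Subconfluent HUVEC (3C system) cultured with chemical; relative cell number read at 48 h by sulforhodamine B total-protein staining (0.1% SRB after 10% TCA fixation, 560 nm). Bidirectional fit relative to DMSO.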

In assay [12] the target is Peroxisome proliferator-activated receptor gamma (Homo sapiens) (UniProt P37231). Nature of the assay: ATG_PPARg_TRANS: Attagene TRANS-FACTORIAL HepG2 Assay for human Peroxisome Proliferator-activated Receptor-gamma (PPARg) (AID 2283007; active means hit-call score of the fitted dose curve at least 0.9, where 1 is the maximum). In outline:
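Transient transfection of HepG2 with GAL4-UAS-driven reporter units; chemical dosing 24 h; total RNA → oligo(dT) RT → PCR with reporter primers → 6-FAM primer extension → HpaI digest 2 h 37 C → capillary electrophoresis. Positive direction vs DMSO.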

Assay [13] has as its target Nuclear receptor subfamily 1 group I member 2 (Homo sapiens) (UniProt O75469). Nature of the assay: ATG_PXR_TRANS: Attagene TRANS-FACTORIAL HepG2 Assay for human Pregnane X Receptor (PXR) (AID 2283008; active means hit-call score of the fitted dose curve at least 0.9, where 1 is the maximum). The method, boiled down:
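Fluorescence intensity of FAM-labelled, HpaI-digested reporter amplicons, separated by capillary electrophoresis, quantifies induction. HepG2 cells with PXR-Gal4 trans-reporter system were exposed 24 h; DMSO defines baseline.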

Assay [14] in a line: ATG_NRF2_ARE_CIS: Attagene CIS-FACTORIAL HepG2 Assay for human Nuclear Factor Erythroid 2 Related Factor 2 (NFR2) response to Antioxidant Response Elements (ARE) (AID 2282992).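 On AC50: reporter mRNA level measured by RT-PCR and capillary electrophoresis fluorescence.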 Particulars: HepG2 Attagene ARE/NRF2 reporter, transcription factor activity; actives raise or lower the signal. The method, boiled down:
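Cis-factorial assay: transfected HepG2 reporter library, 24 h dosing, mRNA readout via RT-PCR/CE; DMSO-referenced bidirectional analysis.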

In assay [15] the target is human RAR-related Orphan Receptor beta (RORb), RORB (gene 6096) (UniProt Q92753). As to the kind of experiment: ATG_RORb_TRANS: Attagene TRANS-FACTORIAL HepG2 Assay for human RAR-related Orphan Receptor beta (RORb) (AID 2283010; active means hit-call score of the fitted dose curve at least 0.9, where 1 is the maximum). The method, boiled down: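 HepG2 cells transiently transfected with GAL4-UAS reporter units expressing chimeric NR-Gal4 protein; reporter mRNA measured 24 h after dosing by RT-PCR, 6-FAM labelling and capillary electrophoresis. Gain-of-signal fitted relative to DMSO baseline.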

Assay [16] deals with human RAR-related Orphan Receptor gamma (RORg), RORC (gene 6097) (UniProt P51449). Nature of the assay: ATG_RORg_TRANS: Attagene TRANS-FACTORIAL HepG2 Assay for human RAR-related Orphan Receptor gamma (RORg) (AID 2283011; active means hit-call score of the fitted dose curve at least 0.9, where 1 is the maximum). In outline:
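HepG2 cells transiently transfected with GAL4-UAS reporter units and chimeric RORg-Gal4 construct; after 24 h chemical exposure, reporter mRNA measured by RT-PCR with fluorescent capillary electrophoresis, gain of signal fitted against DMSO.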

Assay [17] is described as follows: BSK_3C_TissueFactor: BioMAP Diversity Plus: 3C Assay for Tissue Factor Biomarker Activity (AID 2282997). Conditions: BioMAP 3C HUVEC, tissue factor biomarker readout; actives raise or lower the signal. In outline:
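HUVEC were treated 24 h, then surface tissue factor measured by ELISA and fitted bidirectionally against DMSO. Parallel SRB total-protein staining assessed overt cytotoxicity at the same time point.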

Inconclusive results are not listed. Activity calls are given as the source filed them. How the source made its calls, unless noted: active means hit-call score of the fitted dose curve at least 0.9, where 1 is the maximum; inactive means score below 0.9.

Chain of human Peroxisome Proliferator-activated Receptor alpha (PPARa), PPARA (gene 5465) (Q07869 whole entry, looked up, the tested form may be a part): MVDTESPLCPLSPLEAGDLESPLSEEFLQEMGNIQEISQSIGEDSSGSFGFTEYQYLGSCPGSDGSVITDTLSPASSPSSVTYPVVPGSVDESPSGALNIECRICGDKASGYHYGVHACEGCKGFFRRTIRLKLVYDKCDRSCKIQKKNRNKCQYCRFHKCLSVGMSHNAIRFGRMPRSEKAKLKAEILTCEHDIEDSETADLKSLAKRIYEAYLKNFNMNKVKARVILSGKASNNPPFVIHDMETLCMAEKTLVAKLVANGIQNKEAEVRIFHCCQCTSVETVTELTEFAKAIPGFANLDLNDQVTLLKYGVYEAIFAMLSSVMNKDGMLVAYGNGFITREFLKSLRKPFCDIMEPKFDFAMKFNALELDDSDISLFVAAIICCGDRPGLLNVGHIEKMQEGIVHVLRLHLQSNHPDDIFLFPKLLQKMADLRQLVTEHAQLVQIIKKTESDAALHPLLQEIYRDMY
Chain of Peroxisome proliferator-activated receptor gamma (Homo sapiens) (P37231 whole entry, looked up, the tested form may be a part): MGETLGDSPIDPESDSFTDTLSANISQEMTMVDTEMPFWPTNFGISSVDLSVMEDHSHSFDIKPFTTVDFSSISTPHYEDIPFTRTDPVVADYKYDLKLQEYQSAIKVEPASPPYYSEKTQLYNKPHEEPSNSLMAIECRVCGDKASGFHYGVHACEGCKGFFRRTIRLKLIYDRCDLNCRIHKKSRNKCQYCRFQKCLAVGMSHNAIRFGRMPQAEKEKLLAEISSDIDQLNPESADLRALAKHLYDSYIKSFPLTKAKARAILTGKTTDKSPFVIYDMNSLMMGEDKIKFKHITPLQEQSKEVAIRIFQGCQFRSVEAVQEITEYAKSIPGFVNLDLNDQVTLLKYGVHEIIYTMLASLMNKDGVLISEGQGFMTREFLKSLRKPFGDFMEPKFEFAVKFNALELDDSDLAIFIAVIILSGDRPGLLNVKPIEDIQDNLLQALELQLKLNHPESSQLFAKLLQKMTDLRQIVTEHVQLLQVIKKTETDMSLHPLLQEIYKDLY
Chain of Cellular tumor antigen p53 (Homo sapiens) (P04637 whole entry, looked up): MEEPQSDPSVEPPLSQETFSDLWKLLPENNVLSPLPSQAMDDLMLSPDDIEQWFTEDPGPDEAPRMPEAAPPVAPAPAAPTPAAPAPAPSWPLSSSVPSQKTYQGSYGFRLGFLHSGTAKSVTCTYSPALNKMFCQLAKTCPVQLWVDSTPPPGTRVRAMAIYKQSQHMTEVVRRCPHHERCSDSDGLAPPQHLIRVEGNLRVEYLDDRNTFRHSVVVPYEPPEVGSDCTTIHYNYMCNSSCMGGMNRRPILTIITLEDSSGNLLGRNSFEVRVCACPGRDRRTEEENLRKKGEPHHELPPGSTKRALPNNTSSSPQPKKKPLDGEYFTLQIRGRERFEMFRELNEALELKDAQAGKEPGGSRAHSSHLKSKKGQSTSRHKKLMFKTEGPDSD
Chain of human Peroxisome Proliferator-activated Receptor delta (PPARd), PPARD (gene 5467) (Q03181 whole entry, looked up, the tested form may be a part): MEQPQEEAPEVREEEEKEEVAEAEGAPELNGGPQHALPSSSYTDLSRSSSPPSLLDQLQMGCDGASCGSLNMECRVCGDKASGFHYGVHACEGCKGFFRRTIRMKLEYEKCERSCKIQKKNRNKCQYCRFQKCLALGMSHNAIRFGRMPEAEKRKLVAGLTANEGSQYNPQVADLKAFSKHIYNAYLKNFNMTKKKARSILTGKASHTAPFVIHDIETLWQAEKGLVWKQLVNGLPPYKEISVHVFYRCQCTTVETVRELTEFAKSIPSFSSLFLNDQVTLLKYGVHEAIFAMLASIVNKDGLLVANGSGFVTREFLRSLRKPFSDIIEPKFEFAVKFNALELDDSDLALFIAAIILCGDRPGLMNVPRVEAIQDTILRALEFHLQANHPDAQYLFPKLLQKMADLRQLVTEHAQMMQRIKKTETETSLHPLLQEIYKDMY
Chain of human RAR-related Orphan Receptor beta (RORb), RORB (gene 6096) (Q92753 whole entry, looked up, the tested form may be a part): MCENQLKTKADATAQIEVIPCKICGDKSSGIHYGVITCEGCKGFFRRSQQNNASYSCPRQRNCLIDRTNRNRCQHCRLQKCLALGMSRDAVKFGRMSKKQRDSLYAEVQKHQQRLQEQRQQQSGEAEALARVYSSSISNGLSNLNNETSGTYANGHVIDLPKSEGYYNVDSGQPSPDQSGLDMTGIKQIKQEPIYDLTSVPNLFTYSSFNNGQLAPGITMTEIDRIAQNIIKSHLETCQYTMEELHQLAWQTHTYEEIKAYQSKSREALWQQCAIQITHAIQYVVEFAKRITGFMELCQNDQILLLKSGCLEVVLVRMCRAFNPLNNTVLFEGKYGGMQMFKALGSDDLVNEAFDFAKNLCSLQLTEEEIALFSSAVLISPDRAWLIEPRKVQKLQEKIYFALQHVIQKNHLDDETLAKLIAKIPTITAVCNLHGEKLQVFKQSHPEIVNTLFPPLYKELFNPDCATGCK
Chain of human RAR-related Orphan Receptor gamma (RORg), RORC (gene 6097) (P51449 whole entry, looked up, the tested form may be a part): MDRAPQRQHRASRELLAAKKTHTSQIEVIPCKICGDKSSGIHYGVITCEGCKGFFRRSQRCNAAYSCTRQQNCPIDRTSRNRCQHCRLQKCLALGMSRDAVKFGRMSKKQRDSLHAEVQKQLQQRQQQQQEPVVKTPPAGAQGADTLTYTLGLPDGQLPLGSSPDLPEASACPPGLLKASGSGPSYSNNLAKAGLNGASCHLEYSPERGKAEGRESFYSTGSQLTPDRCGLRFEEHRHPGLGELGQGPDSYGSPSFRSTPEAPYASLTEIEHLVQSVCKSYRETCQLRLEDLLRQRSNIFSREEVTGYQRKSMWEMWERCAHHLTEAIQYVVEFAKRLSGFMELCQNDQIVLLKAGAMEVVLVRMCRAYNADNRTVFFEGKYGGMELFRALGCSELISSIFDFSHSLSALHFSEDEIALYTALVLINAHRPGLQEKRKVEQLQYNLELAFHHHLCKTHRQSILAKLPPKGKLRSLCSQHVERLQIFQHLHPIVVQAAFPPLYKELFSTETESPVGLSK
Chain of Nuclear receptor subfamily 1 group I member 2 (Homo sapiens) (O75469 whole entry, looked up, the tested form may be a part): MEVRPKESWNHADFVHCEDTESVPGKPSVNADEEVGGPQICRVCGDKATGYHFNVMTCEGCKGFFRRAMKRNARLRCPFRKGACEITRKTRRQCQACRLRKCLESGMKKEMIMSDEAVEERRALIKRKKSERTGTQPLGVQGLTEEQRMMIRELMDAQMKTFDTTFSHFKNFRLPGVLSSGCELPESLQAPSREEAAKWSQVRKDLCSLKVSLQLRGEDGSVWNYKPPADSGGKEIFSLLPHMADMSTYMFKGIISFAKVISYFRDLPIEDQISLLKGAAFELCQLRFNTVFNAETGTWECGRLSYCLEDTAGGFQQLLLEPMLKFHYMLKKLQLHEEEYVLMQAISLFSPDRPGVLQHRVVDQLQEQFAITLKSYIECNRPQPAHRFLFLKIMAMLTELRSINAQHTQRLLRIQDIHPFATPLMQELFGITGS

In the case of `CCn1c2ccccc2c2cc(N)ccc21`, the compound was classed as inactive in assay [1], in assay [2], in [3], in assay [4], in assay [6] and in assay [7]. The call in assay [8], in [9] and in assay [10] was inactive. Besides, the AC50 in [5] was 1.82 µM (active); in [11], 13.3 µM (active); in [12], 22.9 µM (active); in [13], 4.67 µM (active).

`O=C1OC2(c3cc(Br)c(O)c(Br)c3Oc3c2cc(Br)c(O)c3Br)c2c(Cl)c(Cl)c(Cl)c(Cl)c21`: the outcome in assay [1], in assay [2], in assay [9] and in assay [15] was inactive. Besides, the AC50 in assay [14] was 35.3 µM (active); in assay [5], 1.86 µM (active); in [6] it was 4.58 µM (active); in assay [7], 3.71 µM (active); in assay [10] it was 7.39 µM (active); in [12], 34.7 µM (active).

Turning to `CC1CCC2CC1C2(C)C` (stereo not drawn), the call in assay [1], in assay [2], in assay [14], in [4], in [8] and in assay [13] was inactive. Further, the compound was called inactive in assay [16].

With `CC(C)Oc1ccccc1O`, the compound was called inactive in assay [1], in assay [2], in [14], in assay [3], in [5] and in assay [6]. In addition, the result in assay [7], in assay [10], in assay [11], in [12] and in [15] was inactive. The AC50 in assay [13] is 27.4 µM (active).

Take `CC(=O)OCCOC(C)=O`: the result in assay [1], in [2], in [14], in [15] and in assay [16] was inactive.

With `OC1C(O)C(O)C(O)C(O)C1O` (stereo not drawn), the call in assay [1], in assay [2], in assay [14], in assay [3], in assay [8] and in [9] was inactive. Besides, the call in assay [12] and in assay [16] was inactive.

In the case of `CCN(CC)c1ccc2c(-c3ccccc3C(=O)O)c3ccc(=[N+](CC)CC)cc-3oc2c1`, the call in assay [1], in [3], in assay [4] and in assay [9] was inactive. Moreover, the AC50 was 36.7 µM (active) in assay [14], 30.4 µM (active) in [12] and 0.335 µM (active) in assay [13].

Turning to `CC1COc2ccccc2N1C(=O)C(Cl)Cl` (stereo not drawn), the compound was classed as inactive in [1], in [2], in [17], in assay [9] and in assay [10]. Besides, the AC50 in [14] was 6.61 µM (active); in assay [3] it was 30.6 µM (active); in assay [5], 5.99 µM (active); in assay [6] it was 11.3 µM (active); in [7], 7.09 µM (active); in [13], 6.46 µM (active).

`COc1cc(C(C)(C)C)c(O)c(C(C)(C)C)c1`: the call in [1], in assay [2], in [3], in [9], in assay [12] and in [13] was inactive.

Consider `CC(C)=CCC/C(C)=C/COC=O`, for which the result in [1], in assay [2], in [14], in assay [9], in assay [12] and in [13] was inactive. In assay [16], the compound was classed as inactive.

For the compound `c1ccc2sc(SN(C3CCCCC3)C3CCCCC3)nc2c1`, the outcome in [1], in assay [2], in assay [14], in assay [3], in [6] and in assay [7] was inactive. The compound was classed as inactive in assay [9], in assay [10], in assay [12] and in assay [15]. In addition, the AC50 in assay [5] is 7.59 µM (active); in assay [13] it was 0.629 µM (active).

For `CC(C#N)(CCC(=O)O)N=NC(C)(C#N)CCC(=O)O` (stereo not drawn), the result in assay [1], in [14], in [3], in assay [4], in assay [8] and in [13] was inactive. The call in assay [15] and in assay [16] was inactive.

Turning to `Cc1ncc([N+](=O)[O-])n1C`, the call in assay [1], in [14], in [3], in assay [4], in [8] and in assay [9] was inactive. Also, in assay [15], the compound was classed as inactive.

As for `N#Cc1ccccc1`, the compound was classed as inactive in assay [1], in assay [2], in [14], in assay [3], in [4] and in assay [8]. Further, the outcome in assay [9], in [12], in assay [13] and in [16] was inactive.

Usually AC50 stands for the concentration at which the activity in the assay is half-maximal.

These data come from PubChem BioAssay (EPA / NIEHS).
